According to PubChem BioAssay:
A number with no mark means an inactive call. The rule behind the calls is not given here.

The compounds below were run against Pantothenate synthetase (Mycobacterium tuberculosis (strain ATCC 25618 / H37Rv)) (UniProt P9WIL5) (assay: Coupled enzyme confirmation of inhibitors against recombinant Mtb PanC (AID 375;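 note: 0% = full reaction with vehicle and 100% = no enzyme background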)). Details: coupled enzyme assay; at 10 µM, active compounds read high.
Pantothenate synthetase (Mycobacterium tuberculosis (strain ATCC 25618 / H37Rv)), sequence (P9WIL5 whole entry, looked up): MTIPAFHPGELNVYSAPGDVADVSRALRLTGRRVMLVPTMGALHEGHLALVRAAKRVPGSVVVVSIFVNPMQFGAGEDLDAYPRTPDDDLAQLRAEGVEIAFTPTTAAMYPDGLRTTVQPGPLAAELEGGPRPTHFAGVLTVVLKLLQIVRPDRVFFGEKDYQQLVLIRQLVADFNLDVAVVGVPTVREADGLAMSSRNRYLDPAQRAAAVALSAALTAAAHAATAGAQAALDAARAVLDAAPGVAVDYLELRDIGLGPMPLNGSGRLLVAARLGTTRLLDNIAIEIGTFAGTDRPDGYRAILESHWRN

Structure (SMILES)	inhibition [%]
O=C(c1ccc2c(c1)OCO2)N1CCNc2ccccc2C1	0
CC(C)C1N=C2c3ccccc3N=C(SCc3cc(=O)n4ccccc4n3)N2C1=O (stereo not given)	6
CC(C)CCNC(=O)NC(=O)CSc1nnc(COc2ccccc2Cl)o1	7
Cc1ccc(S(=O)(=O)C(C#N)c2nc3ccccc3nc2OC(C)C)cc1 (stereo not given)	0
COc1ccc(Cn2nnnc2C(c2cc3cc(C)cc(C)c3[nH]c2=O)N2CCOCC2)cc1 (stereo not given)	0
c1ccc(-c2cnc(CSc3ncnc4sccc34)o2)cc1	0
CCCn1cnc2c(c1=O)c1nc3ccccc3nc1n2Cc1ccccc1OC	0
N#Cc1c(N2CCOCC2)nc(N2CCCCC2)c2c1CCN(C1CCCCC1)C2	0
CCC(c1nnc(SCC(=O)Nc2ccc(C(=O)Nc3ccccc3OC)cc2)o1)N(C)C (stereo not given)	0
O=C(CN1CCC(n2nnc3cc(F)ccc32)CC1)Nc1ccc2c(c1)CCC2	0
Cc1ccc(S(=O)(=O)N2CCN(C(=O)c3cc(=O)[nH]c4ccccc34)CC2)c(C)c1	3
Cc1cc(OCC(=O)N2CCOCC2)cc2oc(=O)c3ccccc3c12	0
O=C(CSc1ncnc2ccccc12)NCCCO	0
CCCN(Cc1cc2cc(C)ccc2[nH]c1=O)C(=O)c1cccc(OC)c1	0
COC(=O)[C@H](C)NC(=O)NCc1ccc(F)cc1	1
N#CCCCN1C(=O)C(O)(CC(=O)c2ccc3c(c2)OCCO3)c2ccccc21 (stereo not given)	0
Nc1ccc(S(=O)(=O)NC(=O)c2ccccc2)cc1	0
CC(C)(C)OC(=O)N1CCOCCOCCN(C(=O)OC(C)(C)C)CCOCCOCC1	0
O=S(=O)(c1ccccc1)N1CCN(S(=O)(=O)c2ccccc2)C1	0
CCSc1nc2c(c(=O)n(C)c(=O)n2C)n1Cc1ccc(Cl)cc1	4

Structure (SMILES)	inhibition [%]
Cn1ccnc1SCC(=O)Nc1ccc2ccccc2c1	2
CCSc1nncn1/N=C/c1ccc(OC)c(OC)c1	4
COc1ccc2c(c1)C1(C)CC(C)(C)N2C(=O)N1c1ccccc1 (stereo not given)	4
Cn1c(SCC(=O)N2CCOCC2)nnc1-c1cnccn1	0
CCOCCCNC(=O)C1CCN(S(=O)(=O)N(CC(C)C)CC(C)C)CC1	0
S=c1[nH]nc(-c2ccccc2)n1C1C=CCCC1 (stereo not given)	0
COc1ccc(-c2nnc(SCC(=O)Nc3cc(C)on3)n2C)cc1OC	5
COc1ccc(Nc2nc(Nc3ccc(OC)cc3)nc(-n3[nH]c(=O)c(C)c3C)n2)cc1	0
C=CCn1c(SCC(=O)NC2CCCCC2)nnc1-c1sc(N)nc1C	7
Cc1cccc(N2C(=O)CC(N(C(=O)c3ccco3)c3cccc(C)c3)C2=O)c1 (stereo not given)	0
CCOc1ccccc1C1NC(=O)NC(C)=C1C(=O)OC1CCCC1C (stereo not given)	2
CC(C)COC(=O)C(C#N)c1nc2ccccc2nc1N1CCN(Cc2ccccc2)CC1 (stereo not given)	0
CN1C(=O)c2oc3ccccc3c(=O)c2C1c1ccccn1 (stereo not given)	0
CC(=O)OCC(=O)[C@@]12OC(C)(C)O[C@@H]1C[C@H]1[C@@H]3C[C@H](F)C4=CC(=O)C=C[C@]4(C)[C@@]3(F)[C@@H](O)C[C@@]12C	1
CCn1c(SCC(=O)N2c3ccccc3CCc3ccccc32)nc2c1c(=O)n(C)c(=O)n2C	1
O=C(COC(=O)c1cc(S(=O)(=O)N2CCOCC2)cs1)c1ccccc1	0
CCOC(=O)CCC(=O)O[C@H]1[C@H](O[C@@H]2[C@@H](C)[C@H](O[C@H]3C[C@@](C)(OC)[C@@H](O)[C@H](C)O3)[C@@H](C)C(=O)O[C@H](CC)[C@@](C)(O)[C@H](O)[C@@H](C)C(=O)[C@H](C)C[C@@]2(C)O)O[C@H](C)C[C@@H]1N(C)C	0
O=C(c1ccc2c(c1)OCCO2)N1CCCCC1	1
CCCC(=O)n1nc(-c2ccc(OC)cc2)nc1N	2
CCOC(=O)c1oc2c(CN3CCN(C)CC3)c(O)ccc2c(=O)c1-c1ccccc1OC	0
